Our source for the inhibition values is PubChem BioAssay AID1789 (The Scripps Research Institute Molecular Screening Center, 2009).

Values joined by “and” are separate entries in the source; they are usually repeats but may differ in a detail not shown here. Equal values may be shown once. The whole screen tested about 290,000 compounds, of which about 2,700 (0.93%) were called active.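 Rule for the calls: active = inhibition above the screen-wide mean plus 3 SD, computed separately per campaign (cut at about 16% in these data); inactive = the rest.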 The sample as a whole holds a higher share of actives than the screen did.

The subject of this experiment is Heat shock protein HSP 90 (rabbit reticulocyte lysate; luciferase refolding). Kind of experiment: inhibitors of HSP90 chaperone activity – cell lysate, luminescence, primary screen (AID 1789).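 Note: 0% = DMSO wells and 100% = 60 µM geldanamycin wells; inhibitors lower the luminescence because luciferase stays unfolded.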 The settings on record: 3 h, at 5.6 µM, stronger effect = higher value.
One may read the inhibition as the drop in the measured response relative to a control, in per cent. Regarding `O=C(Nc1cccc(S(=O)(=O)Nc2ccc(Cl)cc2)c1)c1ccc2c(c1)OCCO2`, the inhibition is -6.31% (inactive). For the molecule `CCCCCc1ccc(-c2cn(Cc3ccc4ccccc4c3)nn2)cc1`, the inhibition was -4.93% (inactive). For `CCCCNC(=O)C(=O)c1ccccc1NC(C)=O` the value was 4.09% (inactive); for `O=C(Nc1ncc2c(n1)CC(c1ccco1)CC2=O)c1ccc(Cl)cc1` (stereo unspecified), 1.31% (inactive); for `CC(=O)Oc1ccc2c(c1)C(=O)c1ccccc1C2=O`, 4.58% (inactive). For `Cc1nc(-c2ccc(NC(=O)c3cccs3)cc2)cs1` the value was 27.1% (active). `Cc1ccc(C)c(OCc2cc(C(=O)N3CCN(c4cnccn4)CC3)no2)c1`: the inhibition was -6.08% (inactive). For the molecule `Cc1ccc2c(=O)cc(C(=O)NCCc3ccc(S(N)(=O)=O)cc3)oc2c1C`, the inhibition was 0.5% (inactive). For `N#C[C@]1(S(=O)(=O)c2ccccc2)C[C@@H]2ON=C(c3cccc(Br)c3)[C@@H]2C1` the value was 0.82% (inactive); for `CCc1ccccc1NC(=O)[C@@H]1CCC(=O)N1C1OC(=O)c2c1ccc(OC)c2OC` (stereo partly specified), -1.1% (inactive).

Consider `Cc1ccc(C(=O)O/N=C(\N)c2ccccn2)cc1Cl`, for which the inhibition is 42.5% (active). With `Cc1ccc(Nc2nc(-c3ccc(O)cc3O)cs2)nc1`, the inhibition is 28.1% (active). As to `COC(=O)c1ccc(Nc2ncnc3sccc23)cc1`, the inhibition was -0.64% (inactive). For `COc1ccc(/C(C)=N\NC(=O)c2ccc(-c3ccccc3)cc2)c(F)c1` the value was -2.33% (inactive); for `O=C(NC1CCCCC1)C1c2ccccc2C(=O)N1Cc1ccco1` (stereo unspecified), -0.31% (inactive). For `CCOC(=O)c1cnc(SC)nc1Sc1ccc(Cl)cc1Cl`, the inhibition is -1.52% (inactive).

On to `O=C(CN1C(=O)c2ccccc2S1(=O)=O)NC1CCCCC1`, for which the inhibition is 0.8% (inactive).

`CC(=O)c1ccc(NC(=O)Cn2c(=O)oc3ccccc32)cc1`: the inhibition was -5.66% (inactive). `CCN(CC)Cc1nc2sc(C)c(C)c2c(=O)[nH]1`: the inhibition is 2.4% (inactive). For `CCc1c(C)sc(NC(=O)/C=C/c2ccc3c(c2)OCO3)c1C(=O)OC` the value was -8.23% (inactive); for `Cc1ccc(-c2csc(NNC(=O)c3ccccc3)n2)cc1`, 0.18% (inactive); for `Cc1onc(-c2ccccc2)c1C(=O)N1CCN(S(=O)(=O)c2ccccc2C(F)(F)F)CC1`, -1.81% (inactive). In the case of `CCn1c(=O)c(=O)[nH]c2c(=O)oc3ccc(S(=O)(=O)Nc4ccc(OC)cc4)cc3c21` it was 1.48% (inactive).

In the case of `CCOc1ccc(OCC(=O)Nc2c3c(nn2C(C)(C)C)CS(=O)(=O)C3)cc1`, the inhibition is 4.2% (inactive). For `COc1ccc(N2CCN(C(=O)c3ccccc3NC(=O)C3=C(C)OCCS3)CC2)cc1` the value was -2.69% (inactive); for `COc1ccccc1-c1cnn2c(N3CCOCC3)cc(C)nc12`, 3.53% (inactive).

`O=C(NCCCc1ccccc1)c1cc(COc2c(F)cccc2F)on1`: the inhibition was -1.08% (inactive). For `CCN(CC)CCN1C(=O)C(=O)/C(=C(/O)c2cnn(-c3ccccc3)c2C)C1c1cccs1` (stereo unspecified) the value was 33.3% (active). Regarding `O=C(NC1=NCCS1)[C@H](Cc1ccccc1)N1C(=O)c2ccccc2C1=O`, the inhibition is 3.87% (inactive). In the case of `COc1ccc(C2=NN(c3nc4ccccc4s3)C(=O)C2)cc1` it was 0.61% (inactive); in that of `Nc1cc(N2CCCCCC2)c2nonc2c1[N+](=O)[O-]`, 0.32% (inactive). For `CCOC(=O)C1CCN(S(=O)(=O)c2c(C)noc2C)CC1` the value was -1.41% (inactive); for `CCOc1ccc(OCc2cccc(C(=O)N(CC)CC)c2)cc1`, 19.7% (active); for `O=C(CN(C(=O)c1nsc(Cl)c1Cl)c1cccc(F)c1)NC1CCCC1`, -2.72% (inactive).

For the molecule `Oc1c(Cl)cc(Cl)cc1/C=N/c1ncn[nH]1`, the inhibition was -0.17% (inactive). As to `CC(C)Cc1nnc(NC(=O)CN2C(=O)NC3(CCCCC3)C2=O)s1`, the inhibition is -3.19% (inactive). For `O=c1ccc(-c2ccc(S(=O)(=O)Nc3ccccc3)o2)n[nH]1` the value was -6.52% (inactive). For `C=CCCC(=O)Nc1nc(C)c(-c2csc(Nc3ccc(Cl)cc3)n2)s1` the value was 6.06% (inactive); for `CN(C)c1ccc(-n2cccc2/C=C2/SC(=Nc3ccc(F)cc3)NC2=O)cc1`, -2.27% (inactive).

Regarding `c1ccc(-c2noc(-c3cccs3)n2)nc1`, the inhibition is 21.2% (active). In the case of `CC(C)C[C@H](NC(=O)N1CCn2c1nc1ccccc12)C(=O)NC1CC1` it was -4.43% (inactive); in that of `CC(C)(C)c1ccc(C(=O)NCCn2c(N)c(C#N)c3nc4ccccc4nc32)cc1`, 2.15% (inactive); in that of `C=Cn1cc[n+](CC(=O)c2ccc(OC)c(OC)c2)c1`, 9.58% (inactive). For `C/C(=N\NC(=S)NC1CCCCC1)c1ccc(C)o1` the value was 19.9% (active). For `S=c1[nH]nc(/C=C/c2ccccc2)o1` the value was -3.77% (inactive); for `COc1ccc(NC(=O)CSc2nc(C)cs2)cc1`, -1.43% (inactive); for `Cc1cnc(NC(=O)c2ccc(Cl)nc2)s1`, -0.28% (inactive). Turning to `COc1ccc(C(=O)/C=C/Nc2ccccn2)cc1`, the inhibition was 65.4% (active). Turning to `CCOC(=O)CNC(=O)c1nn(-c2cccc(OC)c2)c(=O)c2ccccc12`, the inhibition was 20.7% (active).

On to `O=C(c1noc2c1CCCC2)N1CCc2ccccc2C1`, for which the inhibition is 3.28% (inactive).

For `CCCOc1ccccc1C(=O)NCCCC(=O)O`, the inhibition was 1.45% (inactive). For `O=C(Nc1ccc(N2CCOCC2)cc1)c1ccc2c(c1)OCO2` the value was 4.41% (inactive); for `CCCn1nc(NC(=O)C(C)C)c2cc3cc(OC)ccc3nc21`, -7.87% (inactive); for `COc1ccc(CNC(=O)/C(C#N)=C/c2cccc(OC)c2OC)cc1`, 31.1% (active). Regarding `O=C(Cc1ccccc1)NNS(=O)(=O)c1ccc([N+](=O)[O-])cc1`, the inhibition was -2.29% (inactive). Turning to `Cc1ccc(S(=O)(=O)c2c(N)n(C)c3nc4ccccc4nc23)cc1`, the inhibition was -1.87% (inactive). For `C=CCNc1ncnc2ccc(Br)cc12` the value was -3.86% (inactive); for `O=C(COC(=O)/C=C/c1cccs1)NC1CCCCC1`, 1.87% (inactive); for `Cc1ccc(-c2nnc(-c3ccc(NC(=O)c4cccs4)cc3)o2)cc1`, -1.94% (inactive). On to `CCc1ccc(NC(=O)NC(C)c2ccc3c(c2)OCO3)cc1` (stereo unspecified), for which the inhibition was 1.03% (inactive). For `O=C1CCC(C(=O)N2CCC(O)(c3ccccc3)CC2)CN1CCc1ccccc1` (stereo unspecified) the value was -4.78% (inactive); for `COC(=O)C1(C)CC1(c1ccccc1)c1ccccc1` (stereo unspecified), 1.72% (inactive). In the case of `CNC(=O)CN1C(=O)NC(c2ccccc2)(c2ccccc2)C1=O` it was 3.3% (inactive); in that of `CSCCC(C(=O)NC1=NCCS1)N1C(=O)c2ccccc2C1=O` (stereo unspecified), 33.2% (active); in that of `Cc1nc2cc3c(cc2s1)OCO3`, 5.26% (inactive).

Turning to `CCN(CC)CCn1c(N)c(S(=O)(=O)c2ccccc2)c2nc3ccccc3nc21`, the inhibition is 22.7% (active). For `COCCn1c(SCc2nnc(-c3ccc(OC)c(OC)c3)o2)nc2sc3c(c2c1=O)CCC3` the value was 1.74% (inactive); for `O=C(CCc1nc2ccccc2c(=O)[nH]1)OCC(=O)c1cccc(Cl)c1`, -0.45% (inactive). For `CCOc1ccccc1NS(=O)(=O)c1c[nH]c(C(=O)OC)c1` the value was -0.36% (inactive); for `O=C(Nc1ccccc1F)c1ccc2c(c1)OCO2`, 4.08% (inactive). For `COc1ccc(Nc2ncnc3ccc(Br)cc23)c(OC)c1` the value was 35.7% (active). In the case of `Nc1ccc(-c2nnc(-c3ccccc3)o2)cc1`, the inhibition is 20.3% (active). Regarding `COc1cc(OC)cc(C(=O)NCCSCc2ccc(Cl)cc2)c1`, the inhibition was 2.62% (inactive).

As to `COc1ccc(C)cc1NC(=O)CSc1ccc(Cl)cc1`, the inhibition was 1.35% (inactive).

On to `N#Cc1ccccc1S(=O)(=O)N1CCN(C(=O)c2cc(-c3ccccc3)nn2-c2ccccc2)CC1`, for which the inhibition was 4.37% (inactive). In the case of `COc1cc(SC)ccc1C(=O)Nc1nc(C)cs1`, the inhibition is 82.5% (active). Take `Cn1c(-c2ccco2)nc2cc3ccccc3cc21`: the inhibition is 37.7% (active). For `O=C(Nc1ccccc1Cl)NC1(C(=O)N2CCOCC2)CCCCC1` the value was 0.58% (inactive).

`Cc1cccc(C)c1Nc1nnc(SCC(=O)Nc2sccc2C#N)s1`: the inhibition is 3.59% (inactive). On to `c1ccc(NCc2cccc3ccccc23)nc1`, for which the inhibition was -0.19% (inactive). For `CCc1ccc(NC(=O)CN2CCC(C(=O)c3ccc(OC)cc3)CC2)cc1` the value was 0.9% (inactive); for `O=C(Cn1c[n+](CC(=O)c2ccc([N+](=O)[O-])cc2)cn1)c1ccc([N+](=O)[O-])cc1`, 17.4% (active) and 20.8% (active); for `COc1ccc(OCc2cc(C(=O)NCC3(C)COC3)no2)c(Cl)c1`, -3.93% (inactive). For `O=S(=O)(Cc1cc(Cl)nc(-c2cccnc2)n1)c1ccccc1` the value was -1.01% (inactive); for `COc1cc(CNC2CCCC2)c(Br)cc1OCc1ccccc1`, -1.4% (inactive). In the case of `CCC(=C/c1sc2ccc3ccccc3c2[n+]1C)/C=C1\Sc2ccc3ccccc3c2N1C` it was 19.1% (active); in that of `Nc1ccccc1SC(C[N+](=O)[O-])c1ccccc1` (stereo unspecified), -4.32% (inactive); in that of `COc1ccc(Cl)cc1NC(=O)c1cccc(N2C(=O)C3CC=CCC3C2=O)c1` (stereo unspecified), -3.52% (inactive).

As to `O=C(Nc1cccnc1)c1noc2c1CCCCC2`, the inhibition is 39.9% (active). As for `COc1ccc(Cc2nnc(NC(=O)c3ccc(OC)cc3OC)s2)cc1`, the inhibition was -0.32% (inactive). In the case of `CCC1(CC)NC(=O)N(Cc2nc3ccccc3s2)C1=O` it was 1.16% (inactive); in that of `O=C(Cn1nc(C(=O)O)c2ccccc2c1=O)Nc1ccc(F)cc1`, 0.16% (inactive). In the case of `Cc1cnc(NC(=O)c2ccccn2)s1` it was 21% (active); in that of `CC(C)C[C@H](NC(=O)C1CC(=O)N(c2ccc3c(c2)OCCO3)C1)C(=O)NC1CCCC1` (stereo partly specified), -1.77% (inactive); in that of `O=C(c1cccc(Br)c1)N1CCN(C2=NS(=O)(=O)c3ccccc32)CC1`, -0.31% (inactive). For `O=C1CSC(c2ccccc2)N1c1nc(-c2ccc(Cl)cc2Cl)cs1` (stereo unspecified), the inhibition was -0.17% (inactive).

`CC1CC(C)CN(CCCNC(=O)Cn2ncc3c([nH]c4ccccc43)c2=O)C1` (stereo unspecified): the inhibition was 2.52% (inactive). `C#CCOc1ccc(/C=C2/C(=O)ON=C2C)cc1OCC`: the inhibition was 1.13% (inactive). In the case of `CCOc1ccc(-n2c(SCC(N)=O)nnc2-c2ccco2)cc1`, the inhibition is 7.02% (inactive). In the case of `O=c1c2ccccc2nc(N/N=C/c2ccccc2)n1O` it was -0.57% (inactive).

For the molecule `C[n+]1cc(-c2ccccc2)oc1-c1ccccc1`, the inhibition is 0.81% (inactive).
